In PubChem BioAssay (NCI) one finds growth data, which are given here for 40 compounds.

Compounds without any hit were thinned out: in the full panel of roughly 83,000, 20% have a hit.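 Growth was measured after 48 h exposure to one concentration of compound in 96-well plates. Values under 10 count as active.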 Active and inactive are the calls of the source.

One assay relates to CAKI-1 renal. The assay can be described thus: NCI-60 one-dose screen, 48 h (100 = growth as untreated, 0 = no growth, -100 = all killed). Particulars: 10 µM unless noted.
`O=[N+]([O-])c1ccc2cnn(CSP(=S)(c3ccccc3)c3ccccc3)c2c1`: the growth was 81.5% (inactive).
For `NC(=O)C(Cl)Cl`, the growth was 98.1% (inactive).
The same measure, in the same setting: in the case of `CCN(CC)c1ccc(C=C2C(=O)NC(=S)NC2=O)cc1` it was 91.8% (inactive).
As to `Clc1ccc(SSC(Cl)(Cl)Cl)cc1`, the growth was 119% (inactive).
In the case of `[O]=[Sn]([CH]1CCCCC1)[CH]1CCCCC1`, the growth was -93.5% (active).
On to `ClCCN(CCCl)c1nc(Cl)c(C2CC(c3ccccc3)=NN2c2ccccc2)s1` (configuration not stated), for which the growth was 81.4% (inactive).
Turning to `CC(=O)C1CCC2C3CC=C4CC(OC(=O)Cc5ccc(N(CCCl)CCCl)cc5)CCC4(C)C3CCC12C` (configuration not stated), the growth is 87.7% (inactive).
In the case of `Cc1ccccc1O`, the growth was 96.2% (inactive).
For the compound `O=[N+]([O-])c1ccccc1N1CCNCC1`, the growth is 94.1% (inactive).
Regarding `CC(=O)Nc1ccc(C=C2C(=O)NC(=O)NC2=O)cc1`, the growth is 97.5% (inactive).

In the next assay the test system is A498 renal. The description is as above. Particulars: 10 µM unless noted.
Turning to `CCCCn1cc(C(=O)/C(C#N)=C/c2cc3ccccc3nc2Cl)c2cc(OC)ccc21`, the growth was 94.8% (inactive).
The same measure, in the same setting: in the case of `CCCCNCCc1ccccn1` it was 95.5% (inactive).
Still for that read-out and setting: in the case of `CC(=O)C1C(=O)N(C)C(=O)N(C)C1=O` it was 83.2% (inactive).
Consider `CC1(C)N=C(N)N=C(N)N1c1cccc(C(=O)Nc2cccc(S(=O)(=O)F)c2)c1`, for which the growth is 73.9% (inactive).
Turning to `C[C@]12CC[C@@H]3C4=C(CC[C@H]3[C@@H]1CC[C@@H]2O)CC(=O)CC4`, the growth is 90.6% (inactive).
Same read-out and setting: the value for `Oc1ccccc1OB(Oc1ccccc1O)N(CCCl)CCCl` was 88.6% (inactive).
For `NC(Cc1ccc2c(c1)OCO2)c1ccc2c(c1)OCO2` (configuration not stated), the growth was 92.1% (inactive).
Same read-out and setting: the value for `CC[C@@]1(C2O[C@@H](C3O[C@@](O)(CC)[C@H](C)C[C@@H]3C)C[C@@H]2C)CC[C@H]([C@]2(C)CCC3(C[C@H](O)[C@@H](C)[C@@H]([C@H](C)[C@@H](OC)[C@H](C)C(=O)O)O3)O2)O1` (some centres not stated) was 42.7% (inactive).
For `CC1(C)N=C(N)N=C(N)N1c1ccc(CCCCc2ccc(S(=O)(=O)F)cc2)c(Cl)c1`, the growth was 37.3% (inactive).
With `COc1ccc(C2=NN(c3ccccc3)C(c3sc(N(CCCl)CCCl)nc3Cl)C2)cc1` (configuration not stated), the growth is 122% (inactive).
Consider `N#CC1c2ccccc2C=CN1C(=O)c1ccc(N(CCCl)CCCl)cc1` (configuration not stated), for which the growth was 106% (inactive).
With `CSc1ccccc1NP1(=O)OCC(C)([N+](=O)[O-])CO1` (configuration not stated), the growth was 110% (inactive).
Regarding `Cc1ccc(N)cc1[As]=[As]c1cc(N)ccc1C` (configuration not stated), the growth is -26.3% (active).
Take `C/C(=N/OC(=O)N(C)C)c1cc(Cl)ccc1Cl`: the growth is 86.8% (inactive).
With `CCC(C)[C@H]1O[C@]2(C=C[C@@H]1C)C[C@@H]1C[C@@H](C/C=C(\C)[C@@H](OC3C[C@H](OC)C(O[C@H]4C[C@H](OC)[C@@H](O)[C@H](C)O4)[C@H](C)O3)[C@@H](C)/C=C/C=C3\CO[C@@H]4[C@H](O)C(C)=C[C@@H](C(=O)O1)[C@]34O)O2` (some centres not stated), the growth is -24.9% (active).
On the same count and under the same terms, the value for `CC1(C)N=C(N)N=C(N)N1c1ccc(CCCCc2ccc(S(=O)(=O)F)cc2)cc1` was 42.3% (inactive).
On to `Cc1ccc(C(=O)C2CN(C)CCC2(O)c2ccc(C)cc2)cc1` (configuration not stated), for which the growth was 94% (inactive).
With `O=C1NC(=O)C(CN2C(=O)C3(c4ccccc42)[C@H](Cl)C(=O)N3c2ccccc2)C(=O)N1` (some centres not stated), the growth is 105% (inactive).
In the case of `C=CCC1(CC)C(=O)NC(=S)NC1=O`, the growth was 110% (inactive).
On to `C/C(=N/OC(=O)N(C)C)c1ccc(Cl)cc1Cl`, for which the growth is 90.9% (inactive).
`CCC[CH2][Sn]([CH2]CCC)([CH2]CCC)[O]C(=O)CC`: the growth was -96.4% (active).
For `O=C(NCc1ccc([N+](=O)[O-])cc1)Nc1ccc(S(=O)(=O)F)cc1`, the growth was 55.9% (inactive).
Still for that read-out and setting: the value for `n1nc(-c2nonc2-c2nn[nH]n2)n[nH]1` was 81.9% (inactive); that for `CNC(=O)Oc1ccccc1-c1ccccc1` was 93.2% (inactive).
On to `CC1(C)N=C(N)N=C(N)N1c1ccc(OCCCCOc2ccc(S(=O)(=O)F)cc2)c(Cl)c1`, for which the growth is 29.3% (inactive).
For the compound `CCCCOC(=O)c1ccccc1C(=O)O.CCCCOC(=O)c1ccccc1C(=O)O.[Cu+2]`, the growth was 105% (inactive).
Still for that read-out and setting: in the case of `NC(=O)C(Cl)Cl` it was 106% (inactive).
In the case of `CCN(CC)c1ccc(C=C2C(=O)NC(=S)NC2=O)cc1`, the growth is 97.5% (inactive).
Consider `Clc1ccc(SSC(Cl)(Cl)Cl)cc1`, for which the growth is 111% (inactive).
As to `[O]=[Sn]([CH]1CCCCC1)[CH]1CCCCC1`, the growth was -98% (active).
As for `ClCCN(CCCl)c1nc(Cl)c(C2CC(c3ccccc3)=NN2c2ccccc2)s1` (configuration not stated), the growth was 103% (inactive).
As for `CC(=O)C1CCC2C3CC=C4CC(OC(=O)Cc5ccc(N(CCCl)CCCl)cc5)CCC4(C)C3CCC12C` (configuration not stated), the growth was 105% (inactive).
`Cc1ccccc1O`: the growth is 129% (inactive).
For `O=[N+]([O-])c1ccccc1N1CCNCC1`, the growth is 97.6% (inactive).

In a further assay the test system is HL-60(TB) leukemia. The assay is described as above. The note with it: 10 µM unless noted.
For the compound `ClCCN(CCCl)C(c1ccccc1)c1ccc(Cl)cc1` (configuration not stated), the growth is 15.1% (inactive).
As to `CCCCn1cc(C(=O)/C(C#N)=C/c2cc3ccccc3nc2Cl)c2cc(OC)ccc21`, the growth is 88.7% (inactive).
The same measure, in the same setting: in the case of `CCCCNCCc1ccccn1` it was 99.1% (inactive).
Regarding `CC(=O)C1C(=O)N(C)C(=O)N(C)C1=O`, the growth is 104% (inactive).
For `CC1(C)N=C(N)N=C(N)N1c1cccc(C(=O)Nc2cccc(S(=O)(=O)F)c2)c1`, the growth is 103% (inactive).
For `C[C@]12CC[C@@H]3C4=C(CC[C@H]3[C@@H]1CC[C@@H]2O)CC(=O)CC4`, the growth is 99.5% (inactive).
Still for that read-out and setting: the value for `Oc1ccccc1OB(Oc1ccccc1O)N(CCCl)CCCl` was 0.713% (active); that for `NC(Cc1ccc2c(c1)OCO2)c1ccc2c(c1)OCO2` (configuration not stated) was 108% (inactive); that for `COc1ccc(-c2ccc(OC)c(OC)c2OC)cc1` was -19.1% (active).
As to `CC1(C)N=C(N)N=C(N)N1c1ccc(CCCCc2ccc(S(=O)(=O)F)cc2)c(Cl)c1`, the growth is 19.2% (inactive).
Turning to `COc1ccc(C2=NN(c3ccccc3)C(c3sc(N(CCCl)CCCl)nc3Cl)C2)cc1` (configuration not stated), the growth was 99.8% (inactive).
With `N#CC1c2ccccc2C=CN1C(=O)c1ccc(N(CCCl)CCCl)cc1` (configuration not stated), the growth is 65.9% (inactive).
With `CSc1ccccc1NP1(=O)OCC(C)([N+](=O)[O-])CO1` (configuration not stated), the growth is 56.7% (inactive).
On to `Cc1ccc(N)cc1[As]=[As]c1cc(N)ccc1C` (configuration not stated), for which the growth was -43.9% (active).
As for `C/C(=N/OC(=O)N(C)C)c1cc(Cl)ccc1Cl`, the growth was 95.1% (inactive).
In the case of `CCC(C)[C@H]1O[C@]2(C=C[C@@H]1C)C[C@@H]1C[C@@H](C/C=C(\C)[C@@H](OC3C[C@H](OC)C(O[C@H]4C[C@H](OC)[C@@H](O)[C@H](C)O4)[C@H](C)O3)[C@@H](C)/C=C/C=C3\CO[C@@H]4[C@H](O)C(C)=C[C@@H](C(=O)O1)[C@]34O)O2` (some centres not stated), the growth is -26.2% (active).
`CC1(C)N=C(N)N=C(N)N1c1ccc(CCCCc2ccc(S(=O)(=O)F)cc2)cc1`: the growth is 21.2% (inactive).
Turning to `Cc1ccc(C(=O)C2CN(C)CCC2(O)c2ccc(C)cc2)cc1` (configuration not stated), the growth was 106% (inactive).
Take `O=S(=O)(O)c1ccc(-c2ccc([As](=O)(O)O)cc2)cc1`: the growth is 102% (inactive).
On to `O=C1NC(=O)C(CN2C(=O)C3(c4ccccc42)[C@H](Cl)C(=O)N3c2ccccc2)C(=O)N1` (some centres not stated), for which the growth is 85.4% (inactive).
For `O=[N+]([O-])c1cc([N+](=O)[O-])c(Cl)c(Cl)c1Cl`, the growth was 19.5% (inactive).
On the same count and under the same terms, in the case of `C=CCC1(CC)C(=O)NC(=S)NC1=O` it was 75.4% (inactive); in that of `C/C(=N/OC(=O)N(C)C)c1ccc(Cl)cc1Cl`, 93.7% (inactive).
Take `CCC[CH2][Sn]([CH2]CCC)([CH2]CCC)[O]C(=O)CC`: the growth is -1.98% (active).
For the compound `O=C(NCc1ccc([N+](=O)[O-])cc1)Nc1ccc(S(=O)(=O)F)cc1`, the growth was 85.1% (inactive).
Take `n1nc(-c2nonc2-c2nn[nH]n2)n[nH]1`: the growth was 105% (inactive).
As to `CNC(=O)Oc1ccccc1-c1ccccc1`, the growth is 94.8% (inactive).
For `CC1(C)N=C(N)N=C(N)N1c1ccc(OCCCCOc2ccc(S(=O)(=O)F)cc2)c(Cl)c1`, the growth is 19.3% (inactive).
Take `CCCCOC(=O)c1ccccc1C(=O)O.CCCCOC(=O)c1ccccc1C(=O)O.[Cu+2]`: the growth was 89.6% (inactive).
As to `O=[N+]([O-])c1ccc2cnn(CSP(=S)(c3ccccc3)c3ccccc3)c2c1`, the growth is 35.2% (inactive).
The same measure, in the same setting: in the case of `NC(=O)C(Cl)Cl` it was 80.8% (inactive); in that of `CCN(CC)c1ccc(C=C2C(=O)NC(=S)NC2=O)cc1`, 42.7% (inactive); in that of `Clc1ccc(SSC(Cl)(Cl)Cl)cc1`, 113% (inactive).
Still for that read-out and setting: the value for `[O]=[Sn]([CH]1CCCCC1)[CH]1CCCCC1` was 7.49% (active); that for `ClCCN(CCCl)c1nc(Cl)c(C2CC(c3ccccc3)=NN2c2ccccc2)s1` (configuration not stated) was 101% (inactive); that for `CC(=O)C1CCC2C3CC=C4CC(OC(=O)Cc5ccc(N(CCCl)CCCl)cc5)CCC4(C)C3CCC12C` (configuration not stated) was 101% (inactive).
Still for that read-out and setting: in the case of `Cc1ccccc1O` it was 110% (inactive).
As for `O=[N+]([O-])c1ccccc1N1CCNCC1`, the growth is 80.1% (inactive).
